# Laboratory results taken from the supplement of paper PMC10338343.
# ± gives the standard deviation. In all, about 6,600 sequences were measured (“pre-steady-state target cleavage rate”: median about 0.07, highest 2% from about 0.72 on). The list comes from a sample in which the highest values are over-represented; it also holds similar and randomly drawn sequences.
# Test system: MIWI (PIWIL1) piRISC loaded with Kctd7 piRNA (30 nt)
# Assay: pre-steady-state target cleavage rate (min^-1); MIWI and MILI are mouse PIWI proteins and EfPiwi is from a freshwater sponge; tags in brackets are library labels; higher = faster piRNA-guided slicing of the target
# Conditions: guide: Kctd7 piRNA 5'p-UGUUAAUCUCUCAGAGAAGGUGACAGUGAU; auxiliary factor: 500 nM mouse GTSF1
# Summary of the method: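 The method was Cleave-'n-Seq, in which uncleaved targets from a transcribed, DNA-blocked target RNA library were sequenced after exposure to active affinity-purified piRISC carrying one synthetic guide, with or without GTSF1 partner protein. Reactions contained 0.1 nM library, 1 nM piRISC and, where present, 500 nM GTSF1 in HEPES–potassium acetate buffer at 33 °C for 0–8 or 0–960 min. Reads were normalised to depth and to weakly complementary targets, three trials were pooled, and k3 was capped at 0.0001 min^-1. The pre-steady-state cleavage rate came from a burst-and-steady-state fit.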
row,Sequence,pre-steady-state target cleavage rate
1,UUCACUGUGCACCUUCUCUGAGAGAUUAACA,0.606 ± 0.05
2,UAUACUGUCACCUUCUCUGAGAGAUUAACA,0.767 ± 0.047
3,UAGUGACAGUCCUUCUCUGAGAGAUAAUCA,0.00284 ± 0.0022
4,UACACUGUCACCUUCUCUGAGAGAUUACCA,0.152 ± 0.024
5,UAGUGUGACACCUUCUCUGAGAGAUUAUGA,0.0202 ± 0.0074
6,UGCACUGUCACCUUCUCUGAGAGAUUAACA,0.726 ± 0.039
7,AUGACUGUCAGCUUCUCUGAGAGAUUAACA,0.721 ± 0.046
8,UACACUGUCACCUUGUCUGAGAGAUUAACA,0.355 ± 0.042
9,UACAACUGUCACCUUCUCUGAGAGAUUAACA,0.744 ± 0.042
10,UAGUCUCUCACCAUCUCUGAGAGAUUAACA,0.0365 ± 0.0075
11,UACACUGUCACCGUUCUCUGAGAGAUUAACA,0.586 ± 0.03
12,UUCCUGUCACCUUCUCUGAGAGAUUAACA,0.633 ± 0.037
13,AUCACUGUCGCCUUCUCUGAGAGAUUAACA,0.819 ± 0.053
14,UUUACUGUCACCUUCUCUGAGAGAUUAACA,0.708 ± 0.026
15,UAGUCUGUCACCUUCUCUGAGAGAUAAUGA,0.0204 ± 0.0082
16,AUCACUGUCACCUUCUCUGAGAGUAAAACA,0.125 ± 0.024
17,UAGUCUGUCACCUUCUCUGAGAGAUAUUCA,0.211 ± 0.045
18,UUCACUCAGACCUUCUCUGAGAGAUUAUGA,0.0052 ± 0.0036
19,AACACUGUCACCUUCUCUGAGAGAUUAACA,0.746 ± 0.03
20,UUCUCUGUCACCUUCUCUGAGAGAUAUUGA,0.0992 ± 0.024
21,UUCACUGUCACCUCUCUGAGAGAUUAACA,0.501 ± 0.037
22,UACACUCUCACCUUCUCUGAGAGAUUAACA,0.444 ± 0.031
23,AUCACUGUCACCAUCUCUGAGAGAUUAACA,0.795 ± 0.048
24,AUCACUGUCACCUUCACUGAGAGAUUUUGA,0.339 ± 0.082

row,Sequence,pre-steady-state target cleavage rate
1,UACACCGUCACCUUCUCUGAGAGAUUAACA,0.78 ± 0.04
2,UACACUGAGACCUUCUCUGAGAGAUUAUGA,0.0374 ± 0.015
3,UAGACUGUCUCCUUCUCUGAGAGAUUAACA,0.662 ± 0.04
4,UUCACUGUCACCUUCUCUGAGAGUUUUACA,0.559 ± 0.12
5,UACAGUGUCACCAUCUCUGAGAGAUUAACA,0.592 ± 0.036
6,UAGACUCACACCUUCUCUGAGAGAUUAUGA,0.0733 ± 0.015
7,UAGACUUUCACCUUCUCUGAGAGAUUAACA,0.612 ± 0.033
8,UUCACUGUCACCAUCUCUGAGAGAUUAAGA,0.134 ± 0.025
9,AUCACUGUCACCUUGCUCUGAGAGAUUAACA,1.1 ± 0.18
10,UACACUCUCACCAUCUCUGAGAGAUUAACA,0.406 ± 0.028
11,UUCACUGUCUCCUUCUCUGAGAGAUUAUGA,0.122 ± 0.034
12,UAGACUGUCACCUUCUCUGAGAGAUUUACA,0.369 ± 0.049
13,UUCACUCUCACCAUCUCUGAGAGAUUAACA,0.465 ± 0.024
14,UACUCUGUCACCUUCUCUGAGAGAUUAACA,0.663 ± 0.03
15,AUCACUGUCACCUUCUCUGAGAGUUUAUCA,0.753 ± 0.19
16,UAGUGAGUCACCUUCACUGAGAGAUUUACA,0.203 ± 0.036
17,UAGUGAGUCACCUUGUCUGAGAGUUUAACA,0.0617 ± 0.013
18,UUCUCUGUCACGUUCUCUGAGAGAUUAACA,0.564 ± 0.026
19,UUCACUCACACCUUCUCUGAGAGAUUAAGA,0.0618 ± 0.011
20,UAGUCUGUCACCUUGUCUGAGAGAUUUUGA,0.197 ± 0.06
21,AUCUACUGUCACCUUCUCUGAGAGAUUAACA,0.719 ± 0.041
22,UUCACUGUCACCGUUCUCUGAGAGAUUAACA,0.729 ± 0.032
23,AUCAUCUGUCACCUUCUCUGAGAGAUUAACA,0.74 ± 0.035
24,UAGAGUGACACCUUCUCUGAGAGAUUAACA,0.55 ± 0.023

row,Sequence,pre-steady-state target cleavage rate
1,AUCACUCAGACCUUCUCUGAGAGAUUAACA,0.433 ± 0.024
2,AUCACUGUCACCUUCUCUGAGAAUUAACA,0.366 ± 0.11
3,UAGUGACACACCUUCUCUGAUAGAUUAACA,0.714 ± 0.054
4,UAGACACUCACCUUCUCUGAGAGAUUAUGA,0.141 ± 0.031
5,UACACUGUCGACCUUCUCUGAGAGAUUAACA,0.229 ± 0.026
6,AUGACUGUCACCUUCACUGAGAGAUUAACA,0.541 ± 0.032
7,UAGUGACUCACCUUCUCUGAGAGAUAUACA,0.143 ± 0.019
8,UUCACGUCACCUUCUCUGAGAGAUUAACA,0.702 ± 0.03
9,UUGAGUGUCACCUUCUCUGAGAGAUUAACA,0.763 ± 0.034
10,UAGUGACAGACCUUCUCUGUGAGUUUAACA,0.0139 ± 0.0037
11,AGUCACUGUCACCUUCUCUGAGAGAUUAACA,0.833 ± 0.057
12,UUCACUGUCACCUUCUCUGAGAGUUUAUGA,0.71 ± 0.18
13,UAGACUAGUCACCUUCUCUGAGAGAUUAACA,0.756 ± 0.049
14,UAGUCUGUCACCUUCUCUGAGACAUAAACA,0.0237 ± 0.0074
15,UACACUGUCCACCUUCUCUGAGAGAUUAACA,0.496 ± 0.038
16,UUCGCUGUCACCUUCUCUGAGAGAUUAACA,0.626 ± 0.04
17,UACACUGUGACCUUCUCUGAGAGAUUAACA,0.464 ± 0.037
18,UAGUGACACAGCUUCUCUGAGAGAUUAUGA,0.00591 ± 0.0022
19,UAGUGACUCUACCUUCUCUGAGAGAUUAACA,0.122 ± 0.014
20,AUCUCUGUCACCUUGUCUGAGAGAUUAACA,0.394 ± 0.06
21,UAGUGACAGUCCCUUCUCUGAGAGAUUAACA,0.611 ± 0.046
22,UAGACUGUCACGUUCUCUGAGAGAUUAACA,0.671 ± 0.042
23,UAGUGACACACCUUCUGUGAGAGAUUAUGA,0.015 ± 0.007
24,UUCACUGUCACCUUGUCUGAGAGUUUAACA,0.422 ± 0.077
